SRC2 TRFRET art – flags TR-FRET format artefacts in PPARgamma SRC-2 recruitment agonist screen; TR-FRET artefact counter-screen; active compounds read high; TR-FRET ratio at 8 µM; actives 0.4% (n = 200,000)
SRC3 TRFRET art – counter-screen for PPARgamma SRC-3 recruitment agonists: TR-FRET artefact; PPARgamma/SRC-3 format; active compounds read high; TR-FRET ratio at 8 µM; actives 0.39% (n = 99,000)
PPARg SRC3 recr – PPARgamma-driven SRC-3 recruitment agonism; P37231; biochemical PPARgamma/SRC-3 coactivator recruitment assay; activation, % at 8 µM; actives 0.26% (n = 200,000); in the data active means activation above about 23%
SRC1 TRFRET art – TR-FRET artefact, counter-screen to PPARgamma/SRC-1 agonist assay. actives 0.34% (n = 99,000). TR-FRET ratio at 8 µM. TR-FRET detection artefact counter-screen, emission ratio; active compounds read high. AID 1051; in the data active means TR-FRET ratio above about 2300
PPARg SRC1 recr – promotes SRC-1 coactivator recruitment by human PPARgamma; P37231; PPARgamma-SRC-1 coactivator recruitment biochemical assay; activation, % at 8 µM; actives 0.41% (n = 200,000); in the data active means activation above about 19%
PPARg SRC2 recr – promotes SRC-2 coactivator recruitment by human PPARgamma. PPARgamma LBD-SRC-2 recruitment, biochemical. activation, % at 8 µM. actives 0.34% (n = 200,000); in the data active means activation above about 22%
PPARg SRC2 conf – human PPARgamma SRC-2 recruitment agonism, confirmation; shares compounds with PPARg SRC3 recr; biochemical SRC-2 recruitment by PPARgamma; activation, % at 8 µM; actives 52% (n = 790); AID 1297; in the data active means activation above about 22%
PPARg SRC1 conf – confirmation of agonists of SRC-1 recruitment by human PPARgamma. shares compounds with PPARg SRC3 recr. PPARgamma–SRC-1 coactivator recruitment biochemical assay. activation, % at 8 µM. actives 43% (n = 790); in the data active means activation above about 20%
PPARg SRC3 conf – confirmation of agonists of SRC-3 recruitment by human PPARgamma | shares compounds with PPARg SRC3 recr | biochemical PPARgamma-SRC-3 coactivator recruitment, agonist mode | activation, % at 8 µM | actives 29% (n = 790); in the data active means activation above about 24%
Each line names hits and unclear results; the compound was inactive in the other large screens (follow-up assays come after a bar, where shown). An excerpt weighted towards active compounds, which were near 0.9% of everything screened. Unless noted, no stated cut-off is given here; in the data, active means TR-FRET ratio above about 2000; inactive means the rest.

Cn1c(=O)cc(SCC(=O)N2CCN(c3ccccn3)CC2)c2ccccc21	SRC2 TRFRET art 2556, PPARg SRC3 recr 53, PPARg SRC1 recr 38, PPARg SRC2 recr 55 (no result: SRC3 TRFRET art, SRC1 TRFRET art) | PPARg SRC2 conf 40 | PPARg SRC1 conf 29 | PPARg SRC3 conf 27
Cc1ccc(Sc2ccc(NC(=O)c3ccc(S(C)(=O)=O)cc3Cl)cc2)cc1	PPARg SRC3 recr 33.1, PPARg SRC1 recr 54.2 (no result: SRC3 TRFRET art, SRC1 TRFRET art) | PPARg SRC2 conf 24.2 | PPARg SRC1 conf 21.2 | PPARg SRC3 conf inactive
O=C(c1ccco1)N1N=C(c2ccc(Br)cc2)CC1(O)C(F)(F)F (stereo not drawn)	SRC2 TRFRET art 2022, PPARg SRC1 recr 23.2 | PPARg SRC2 conf inactive | PPARg SRC1 conf inactive | PPARg SRC3 conf inactive
O=C(Cc1ccccc1)NCc1ccc2c(c1)OCO2	none (no result: SRC3 TRFRET art, SRC1 TRFRET art)
CN1/C(=C\C(=O)CSc2nnc(NCc3ccccc3)s2)C(C)(C)c2ccccc21	SRC3 TRFRET art 2062
N#C/C(=C\c1ccc(N2CCCCC2)o1)C(N)=O	PPARg SRC1 recr 21 | PPARg SRC2 conf inactive | PPARg SRC1 conf inactive | PPARg SRC3 conf inactive
COc1ccc(Nc2ccc3c(c2)=NC2(CCCCC2)[N+]=3[O-])cc1	SRC2 TRFRET art 2020, PPARg SRC3 recr 28, PPARg SRC1 recr 24 (no result: SRC3 TRFRET art, SRC1 TRFRET art) | PPARg SRC2 conf inactive | PPARg SRC1 conf inactive | PPARg SRC3 conf inactive
COc1ccc2nc(SCC(=O)Nc3ccc(S(=O)(=O)N4CCCC4)cc3)c(C#N)cc2c1	SRC2 TRFRET art 4855, PPARg SRC3 recr 83, PPARg SRC1 recr 86, PPARg SRC2 recr 78 (no result: SRC3 TRFRET art, SRC1 TRFRET art) | PPARg SRC2 conf 79 | PPARg SRC1 conf 62 | PPARg SRC3 conf 48
COc1ccc(CC(=O)Nc2nc(-c3cc(OC)ccc3OC)cs2)cc1	none
O=C(Cc1ccccc1)Nc1ccc2c(c1)CCC2	none
Cc1cc(NC(=O)c2cc(-c3ccc(C)s3)nc3ccccc23)no1	none (no result: SRC3 TRFRET art, SRC1 TRFRET art)
CCOC(=O)c1sc(C)c2c1NC(C)(c1cccs1)NC2=O (stereo not drawn)	PPARg SRC3 recr 26.4 (no result: SRC3 TRFRET art, SRC1 TRFRET art) | PPARg SRC2 conf inactive | PPARg SRC1 conf inactive | PPARg SRC3 conf inactive
COc1ccc(-c2nn(-c3ccccc3C)cc2CNCc2cccnc2)cc1F	none
COc1ccc(NC2=NC(=S)N(c3ccccc3C)C23CCCCC3)cc1	none (no result: SRC3 TRFRET art, SRC1 TRFRET art)
Cc1cc2nc(CS(=O)(=O)c3ccccc3)cc(=O)n2[nH]1	none
CCOc1ccc(-n2nc3c(=O)[nH]nc(C)c3c2C)cc1	none
CCOc1ccc(N(C(=O)CNC(=O)c2cccs2)C(C(=O)NCC2CCCO2)c2ccc(OC)c(OC)c2)cc1 (stereo not drawn)	none
CCn1cc(/C=N\NC(=O)c2csc3ccccc23)c(C)n1	none (no result: SRC3 TRFRET art, SRC1 TRFRET art)
COc1ccc(-c2ccc(C#N)c(SCC(=O)Nc3sc4c(c3C#N)CCC4)n2)cc1OC	none (no result: SRC3 TRFRET art, SRC1 TRFRET art)
O=c1cc(-c2ccc3c(c2)OCO3)oc2ccccc12	SRC2 TRFRET art 2211, SRC1 TRFRET art 2778, PPARg SRC1 recr 33, PPARg SRC2 recr 27 | PPARg SRC2 conf inactive | PPARg SRC1 conf inactive | PPARg SRC3 conf inactive
O=C1NC(c2ccccc2)C(C(=O)c2cccs2)=C1O (stereo not drawn)	PPARg SRC1 recr 20 (no result: SRC3 TRFRET art, SRC1 TRFRET art) | PPARg SRC2 conf inactive | PPARg SRC1 conf inactive | PPARg SRC3 conf inactive
O=c1c2cccnc2[nH]c(=S)n1Cc1ccccc1	none
CN(C)CCCN1C(=O)C(O)=C(C(=O)c2cc3ccccc3o2)C1c1ccccc1 (stereo not drawn)	SRC2 TRFRET art 3299, PPARg SRC3 recr 90, PPARg SRC1 recr 53, PPARg SRC2 recr 73 (no result: SRC3 TRFRET art, SRC1 TRFRET art) | PPARg SRC2 conf 70 | PPARg SRC1 conf 50 | PPARg SRC3 conf 45
Cc1cc2nc(-c3ccc(SCC(=O)Nc4ccc(S(=O)(=O)N5CCCC5)cc4)nc3)[nH]c2cc1C	SRC2 TRFRET art 3000, SRC3 TRFRET art 3472, SRC1 TRFRET art 3103, PPARg SRC1 recr 31, PPARg SRC2 recr 39 | PPARg SRC2 conf 79 | PPARg SRC1 conf 62 | PPARg SRC3 conf 50
Cc1nc(SCC(=O)Nc2ccc3c(c2)OCCO3)c2oc3ccccc3c2n1	none (no result: SRC3 TRFRET art, SRC1 TRFRET art)
Cc1cccn2c(=O)c3cc(C(=O)NCCN4CCOCC4)c(=N)n(CCc4ccccc4)c3nc12	PPARg SRC3 recr 28 (no result: SRC3 TRFRET art, SRC1 TRFRET art)
Cc1cccn2cc(-c3c[nH]c4ccccc34)nc12	none

High-throughput results (PubChem)
